# Screening results from PubChem.
# 3T3 cytotox: Cytotoxic Profiling in NIH 3T3 Cell Line of Diverse Libraries Using Quantitative High-Throughput Screening. 94,000 tested, 4.3% active. AID 1345082, 2018. NIH 3T3 viability, CellTiter-Glo ATP luminescence, 48-72 h. Potency, µM (doses to about 96.7 µM), for inactives: top-dose activity change, negative = cytotoxicity, hits mostly inhibitors; further: nearly all actives have a fitted effect of over 55% in size
#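 ATP-dependent luminescence (CellTiter-Glo) served as the viability signal for NIH 3T3 cells treated with compound for 48 or 72 hr at 37 °C.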
# HEK cytotox: Cytotoxic Profiling in HEK 293 Cell Line of Diverse Libraries Using Quantitative High-Throughput Screening; HEK 293 viability, ATP luminescence (CellTiter-Glo), 48-72 h; Potency, µM (highest dose often 115 µM), inactives show top-dose activity change, negative = cytotoxicity, hits mostly inhibitors; 94,000 tested, 6.6% active; AID 1345083, 2018; further: nearly all actives have a fitted effect of over 60% in size
#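 Cytotoxicity was scored by loss of ATP-coupled luminescence (CellTiter-Glo) in HEK 293 cells. Compound treatment ran 48 or 72 hr at 37 degree Celsius, 5% CO2, 95% humidity.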
# hNpr1 antagonist: Natriuretic polypeptide receptor (hNpr1) antagonism - Primary qHTS. Potency, µM (titrated, usually from 46.3 µM), without a hit: top-dose activity change, negative = inhibition, most hits filed as inhibitors. Atrial natriuretic peptide receptor 1 (Homo sapiens), P16066. 76,000 tested, 1.6% active. HEK293 hNpr1 GloSensor cGMP, ANP-stimulated luminescence; calls by dose curve; further: nearly all actives have a fitted effect of over 60% in size
#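 HEK293 cells stably expressing human Npr1 and cGMP GloSensor pGS-40F, loaded 2 h with 2% GloSensor reagent, given compound 30 min at room temperature. Luminescence read before and 20 min after 0.1 nM hNppA.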
# FLuc inh: Firefly luciferase inhibition profiling of diverse chemical library using quantitative high-throughput screening; purified P. pyralis luciferase, luminescence, biochemical; Potency, µM (titrated, usually from 115 µM), hits mostly inhibitors; 76,000 tested, 2.5% active; further: nearly all actives have a fitted effect of over 65% in size
# Target sequence (P08659 whole entry, looked up): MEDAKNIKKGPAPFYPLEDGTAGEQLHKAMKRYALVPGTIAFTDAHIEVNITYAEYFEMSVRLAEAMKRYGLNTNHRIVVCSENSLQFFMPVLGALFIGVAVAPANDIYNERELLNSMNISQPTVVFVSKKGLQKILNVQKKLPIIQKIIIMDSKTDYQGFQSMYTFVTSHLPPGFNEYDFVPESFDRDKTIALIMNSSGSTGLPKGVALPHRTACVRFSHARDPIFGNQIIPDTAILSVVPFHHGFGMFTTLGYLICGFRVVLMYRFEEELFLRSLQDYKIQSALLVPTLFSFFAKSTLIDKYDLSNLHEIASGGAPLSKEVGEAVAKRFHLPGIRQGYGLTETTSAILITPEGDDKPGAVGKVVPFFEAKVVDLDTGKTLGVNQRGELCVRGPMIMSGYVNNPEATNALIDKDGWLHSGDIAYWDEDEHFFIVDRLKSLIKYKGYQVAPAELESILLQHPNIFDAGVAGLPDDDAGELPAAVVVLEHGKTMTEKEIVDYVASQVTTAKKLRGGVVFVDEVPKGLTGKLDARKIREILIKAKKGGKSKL
#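 FLuc 10nM, D-luciferin 10uM, ATP 10uM, Mg acetate 10mM, Tris acetate pH 7.5, Tween/BSA; cpd qHTS; enzyme added last; CCD luminescence.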
# The depositor's hits bear a star; i = inactive; ? = inconclusive; . = not tested or not shown; [ ] = dose if it differs, or a comment. Rows were chosen to be rich in hits. Some 11% of all compounds tested hit in one or more screens of this group. Unless noted, the call rests on the fitted dose curve; in most records, active means well fitted curve in the direction sought with a large enough effect; inconclusive means small, poorly fitted or top-dose-only effect, or another doubt; inactive means no such curve, though single readings can be large; an effect the other way counts as inactive or inconclusive. On the % scale 0 is the no-effect control and ±100 the full control effect; potency means the concentration at half of the fitted maximal effect.
SMILES,3T3 cytotox,HEK cytotox,hNpr1 antagonist,FLuc inh
Cn1cnc2cc(-c3cccc(F)c3)cc(C(=O)NCc3cccnc3)c21,?,?,6%[70.6 µM],i
O=C(c1ccccc1Cl)N1CCCC(C(=O)N2CCCC(c3nc4ncccc4[nH]3)C2)C1 (stereo not given),-12%,1%,.,.
Cc1cc(F)ccc1OCC(=O)c1ccc2c(c1)N(C(C)C(=O)N1CCCCC1)C(=O)CO2 (stereo not given),?,50µM*,-4%,?
OCC1CCN(Cc2cc3cc4c(cc3nc2-c2ccc(Cl)cc2)OCO4)CC1,?,?,-3%,32µM*
Cc1nn(-c2ccc(F)cc2)c(Oc2ccccc2)c1CCC(=O)N1CCOCC1,?,?,-16%,i
COCCNC(=O)c1ccc2nnc(-c3cccc([S+](C)(=O)[O-])c3)n2c1,-14%,i,.,.
O=[S+]([O-])(CCC(F)(F)F)N1CCC2(CC1)CC(c1cccc(C(F)(F)F)c1)=NO2,-20%,-23%,.,.
Cc1cccc(C(=O)N2CC(N(C)Cc3cccnc3)C2)c1,i,10%,3%,i
COc1ccc(Nc2ccnc(N3CCC(NC(=O)c4cccc(OC)c4)CC3)n2)cc1,?,35µM*,.,.
Nc1cc(C(=O)N2CCc3onc(-c4ccc(-c5ccccc5)cc4)c3C2)[nH]n1,?,18µM*,13µM*,?
Cc1ccc(-c2cc(C(=O)NCc3c(C)cc(C)[nH]c3=O)c3c(c2)N(C)CCO3)cc1,?,?,-4%[70.6 µM],i
CC(=O)NC1(C)CCCN(Cc2cc(-c3ccccc3)cs2)C1 (stereo not given),?,?,4%[70.6 µM],i
CC(Cc1ccc2c(c1)OCO2)CN1CCC(CO)(CN2CCCC2)CC1 (stereo not given),40µM*,?,-11%,i
CC(C)[C@@H]1C[C@@H]2C[C@@H](NC3CCCC3)C[C@]2(c2ccccc2)CO1,?,-24%,.,.
Cc1nc2c(c(-c3ccc(O)cc3)n1)CN(Cc1ccc(C(F)(F)F)cc1)CCC2,?,32µM*,?,i
COCCn1c(=O)c(C(=O)N2CCN(C(=O)c3cccc(OC)c3)CC2)nc2cccnc21,?,-2%,.,.
O=C(NC1CCN(c2ccnc3ccnn23)CC1)c1ccccc1Cl,?,-20%,.,.
COc1ccc(CCNC(=O)c2cc(-c3ccc(C(F)(F)F)cc3)nc3c2cnn3C)cc1,-24%,-1%,.,.
COc1ccc(F)cc1-c1ccc(CN2CCC(NC(=O)Nc3ccccc3)C2)cc1 (stereo not given),13µM*,20µM*,.,.
O=C(NC1CCCCC1)N1Cc2[nH]cnc2C[C@H]1c1nc(-c2ccccc2)no1,28µM*,?,-16%[70.6 µM],45µM*
O=C(NCC(F)F)C1CCCN1C(=O)c1cccc(-c2cccnc2)c1 (stereo not given),-13%,-6%,.,.
CCc1nc2c(c(-c3ccc(Cl)cc3)n1)CCN(Cc1cccn1C)CC2,?,?,0%,i
Cc1ccc(Cn2c(C3CCN(C(=O)c4ccc(C(C)(C)C)cc4)CC3)n[nH]c2=O)cc1,28µM*,25µM*,?,i
c1csc(CN2CCC(Oc3ccccc3-c3nc(-c4cnccn4)no3)C2)c1 (stereo not given),?,?,-13%,i
O=C(NCc1ccc(F)cc1F)c1noc(-c2ccc(F)cc2)n1,-14%,-10%,-8%,i
SMILES,3T3 cytotox,HEK cytotox,hNpr1 antagonist,FLuc inh
CCOC(=O)C1=C(C)N=C2SC=C(CC(=O)N3CCC(C)CC3)N2C1c1ccc(C)cc1C (stereo not given),?,?,?,i
O=C1c2cc(N3CCOCC3)nc(-c3ccccc3)c2CN1Cc1ccccc1,32µM*,50µM*,?,i
Cc1ccc(-n2c(C3CCN(C(=O)c4ccc5cc[nH]c5c4)CC3)n[nH]c2=O)cc1,32µM*,10%,2%,i
CN(C)c1ccc(-c2noc([C@@H]3CCCN3CC3CCCCC3)n2)cn1,79µM*,?,?,35µM*
COc1ccccc1CN1CCNc2cnc(OCc3cccnc3)cc2C1,-15%[138 µM],?,-1%[70.6 µM],i
OCc1cccc(-c2cc3c(cn2)CN(CCc2ccccc2)CCN3)c1,?,?,0%[70.6 µM],i
Cc1ccc(C(=O)NC2CCN(c3ccc4nnc(C)n4n3)CC2)cc1,-14%,i,.,.
COc1ccc(CC(=O)N[C@@H]2CN(c3ccccn3)C[C@H]2CN(C)C)cc1,1%,i,-2%,i
O=C(NCc1ccccc1Cl)C1CCCCN1Cc1ccc(-c2ccsc2)cc1 (stereo not given),28µM*,35µM*,.,.
COc1ccc(C(=O)NC2CCN(c3nccc(Nc4ccc(C)cc4)n3)CC2)cc1,?,35µM*,.,.
CCOC(=O)c1cccc(NC(=O)c2cnc(-c3ccc(C)cc3)nc2-c2ccncc2)c1,-16%,?,-15%,i
COC(=O)N1CCC(C(=O)N2CCC(c3nc4ncccc4[nH]3)CC2)CC1,i,i,.,.
Cc1cccc(-c2noc(-c3nc(C)no3)n2)c1,-12%,-19%,-3%,25µM*
CCc1noc([C@@H]2CC(F)(F)CN2C(=O)c2ccoc2C)n1,-9%,?,-4%,35µM*
COc1ccc(C(C)NC(=O)c2c(C)oc3ccn(Cc4cccc(F)c4)c(=O)c23)cc1 (stereo not given),?,32µM*,-14%,i
CC(C)c1nc2c(c(-c3ccc(O)cc3)n1)CCN(C(=O)c1ccccc1F)CC2,-16%,-4%,.,.
O=C(Nc1ccc(Cl)cc1)c1ccc(Cn2ccn3nc4c(c3c2=O)CCCC4)cc1,-9%,?,-3%,i
CCN1c2cc(C(=O)Nc3cccc(C(=O)OC)c3)ccc2C(=O)N2CCCCCC21 (stereo not given),18µM*,?,-26%,i
CCOCCNC(=O)C1CCCCN1Cc1ccc(-c2cccs2)cc1 (stereo not given),40µM*,?,.,.
O=C(O)c1ccc(-c2ccc(C(F)(F)F)cc2)cc1,-18%[138 µM],-4%[172 µM],.,.
COc1ccc(-c2cc(N3CCC(NC(=O)c4ccc(C)c(C)c4)C3)n[nH]2)cc1 (stereo not given),?,50µM*,4%,i
O=C(CC(c1ccccc1)c1ccc2c(c1)OCO2)N1CCSCC1 (stereo not given),-25%,?,?,i
O=C(NCCc1ccc(Cl)cc1)c1nc(-c2ccc(Cl)cc2)c2ccccn12,-29%,?,-1%,i
